# Measurements from PubChem BioAssay (EPA / NIEHS).
# The source made the active and inactive calls. Rule for the calls: active = hit-call score of the fitted dose curve at least 0.9, where 1 is the maximum; inactive = score below 0.9.
# Assay: CEETOX_H295R_ANDR_noMTC: CeeTox H295R High-throughput Steroidogenesis Assay for Androstenedione (ANDR), maximum tolerated concentration (MTC) filtered results only (AID 2283915)
# Settings: actives raise or lower the signal
# Protocol: CEETOX_H295R is a cell-based, multiplexed-readout assay that uses H295R, a human adrenal gland cell line, with measurements taken at 48 hours after chemical dosing in a 96-well plate.CEETOX_H295R_ANDR_noMTC is one of 12 assay component(s) measured or calculated from the CEETOX_H295R assay (11 hormones and 1 viability assay). It is designed to make measurements of hormone induction, a form of inducible reporter, as detected with absorbance signals by HPLC-MS-MS technology. The concentrations for these components have not been pre-filtered for the maximum tolerated concentration (MTC) based on the MTT assay (_noMTC).Data from the assay component CEETOX_H295R_ANDR_noMTC was analyzed into 1 assay endpoint. This assay endpoint, CEETOX_H295R_ANDR_noMTC, was analyzed with bidirectional fitting relative to DMSO as the negative control and baseline of activity. […]
# Cell culture and media preparation procedures were conducted in accordance with OECD Test No. 456 guidelines, with minor modifications. […] For steroid quantification, media samples were shipped to OpAns, LLC (Durham, NC) on dry ice, and samples were thawed to room temperature prior to liquid-liquid extraction. […] Steroid hormones were separated by HPLC, eluted using a reverse phase C18 gradient with electrospray positive ionization, followed by quantification by tandem mass spectrometry (MS/MS). […]
structure (smiles),measurement,value
CCOP(=S)(OCC)SCS(=O)(=O)CC,AC50,37.9 µM (active)
